# Experimental data published in PubChem BioAssay (NCATS).
# Records with an inconclusive call do not appear. A call without a number means that no potency is given here. Unmarked numbers belong to inactive results. Activity calls are given as the source filed them. Calls follow the shape of the dose curve; as a rule, active = well fitted curve in the direction sought with a large enough effect; inconclusive = small, poorly fitted or top-dose-only effect, or another doubt; inactive = no such curve, though single readings can be large; an effect the other way counts as inactive or inconclusive.
# Legend:
# [1] = test system: SKOV3; test: Primary qHTS to identify gynecologic anti-cancer compounds using libraries of approved drugs and bioactive compounds (AID 1345084); settings: Gynecologic cancer cell panel viability, ATPlite luminescence, 48 h; series mostly up to 57.5 µM; also: nearly all actives have a fitted effect of over 55% in size
# In short: (§1)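 Cell viability after 48 h drug treatment, ATPlite luminescence readout; five doses.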
# [2] = test system: Tov112D; test: as above; settings: Gynecologic cancer cell panel viability, ATPlite luminescence, 48 h; series mostly up to 57.5 µM
# In short: as §1
# [3] = test system: Tov-21-G; test: as above; settings: Gynecologic cancer cell panel viability, ATPlite luminescence, 48 h; series mostly up to 57.5 µM
# In short: as §1
# [4] = Drug repurposing screens with cells derived from glioblastoma tumor samples (AID 1345199); settings: GBM patient neurospheres viability, ATP luminescence, 48 h; also: nearly all actives have a fitted effect of over 40% in size
# In short: (§2)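 Four patient lines of CD133+ GBM neurospheres were screened at several concentrations; hits were retested in those lines plus three slower-growing GBM lines, using 48-hour treatment and ATP-based viability.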
# [5] = test system: astro; test: as above; settings: viability, ATP luminescence, 48 h; series mostly up to 45.9 µM
# In short: as §2
# [6] = qHTS assay to identify inhibitors of the type 1 interferon - major histocompatibility complex class I in skeletal muscle: Counter screen cell viability and HiBit confirmation (AID 1347412); settings: iHSKM muscle cells + IFN-b, HiBiT or CellTiter-Glo, 24 h; for activity change, negative = inhibition: at 45.9 µM (top of the series); as to all read-outs here: nearly all actives have a fitted effect of over 60% in size
# In short: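 Duplicate plates, pinned identically: one read for HiBiT-tagged endogenous HLA-B luminescence, the other for ATP-content viability via CellTiter Glo. Cells were genome-engineered human myoblasts given 4 ng/ml IFN-b; compounds 12-pt, 1:3 from 46 uM final; 24 hr exposure.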
# Potency is read from the fitted curve at half-maximal effect.
structure (smiles),measurement,setting,value
C=C(C)Cn1c(SCC(=O)c2cccs2)nc2sc3c(c2c1=O)CCCC3,Potency,[1],inactive
same,Potency,[2],inactive
O=C(NCCCn1ccnc1)c1cc(-c2ccco2)on1,Potency,[1],inactive
same,Potency,[2],inactive
CCNC1(C(N)=O)CCN(c2ncnc3c2nc(-c2ccccc2Cl)n3-c2ccc(Cl)cc2)CC1,Potency,[1],inactive
same,Potency,[3],inactive
same,Potency,[2],inactive
COc1ccnc(CS(=O)c2nc3cc(OC(F)F)ccc3[nH]2)c1OC (stereo unspecified),Potency,[1],inactive
same,Potency,[3],inactive
same,Potency,[2],inactive
same,"activity, negative = cell killing","[4]; at 45.9 µM (top of the series), tumour line B",-14.8%
same,"activity, negative = cell killing","[4]; at 45.9 µM (top of the series), tumour line D",-24.9%
same,"activity, negative = cell killing","[4]; at 46.1 µM (top of the series), tumour line C",-12.9%
same,Potency,[4]; tumour line A,28.2 µM (active)
same,Potency,[5],inactive
CC(/C=C/C(=O)NO)=C\[C@@H](C)C(=O)c1ccc(N(C)C)cc1,Potency,[1],1.58 µM (active)
same,Potency,[3],3.55 µM (active)
same,Potency,[2],1.78 µM (active)
same,Potency,[6]; HiBiT,1.76 µM (active)
same,"activity change, negative = inhibition",[6]; Viability,-7.11%
CC(=O)OC1CC(C)(C(=O)O)CC2C3=CC(=O)C4C5(C)CCC(OC6OC(C(=O)O)C(O)C(O)C6OC6OC(C(=O)O)C(O)C(O)C6O)C(C)(C)C5CCC4(C)C3(C)CCC12C (stereo unspecified),"activity change, negative = cytotoxicity",[1],0% [at 11.6 µM]
same,"activity change, negative = cytotoxicity",[3],-2.43% [at 11.6 µM]
same,"activity change, negative = cytotoxicity",[2],-0.209% [at 11.6 µM]
Cn1ncc2cc(-c3cnc(N)c(Cl)c3N3CCC4(CCNC4=O)CC3)ccc21,Potency,[1],inactive
same,Potency,[3],inactive
same,Potency,[2],inactive
same,"activity change, negative = inhibition",[6]; Viability,5.32%
N#Cc1ccc(COC[C@H]2O[C@@H](n3c(NCc4ccc(Cl)c(Cl)c4)nc4c(N)ncnc43)[C@H](O)[C@@H]2O)cc1,Potency,[1],inactive
same,Potency,[3],inactive
same,Potency,[2],inactive
COc1ccc(S(=O)(=O)N2CCC[C@H]2C(=O)Nc2cc(C)cc(C)c2)cc1,Potency,[1],inactive
same,Potency,[2],inactive
C/C=C/C=C/C(=O)O[C@@H]1C=C2COC(=O)[C@]2(O)[C@@]2(C)CCCC(C)(C)[C@H]12,Potency,[1],inactive
same,Potency,[3],inactive
same,Potency,[2],inactive
O=C1NC(=O)C(c2cnc3ccccn23)=C1c1cn2c3c(cc(F)cc13)CN(C(=O)N1CCCCC1)CC2,Potency,[1],inactive
same,Potency,[3],inactive
same,Potency,[2],inactive
same,"activity change, negative = inhibition",[6]; Viability,-0.987%
C=C1C(=O)O[C@@H]2[C@H]3C(C)=CC(=O)C3=C(C)[C@@H](OC(=O)/C(C)=C\C)[C@H](O)[C@@H]12,Potency,[1],inactive
same,Potency,[2],inactive
C=C1C(=O)O[C@@H]2[C@H]1CC[C@H](C)C(CCC(=O)O)C2(C)O (stereo partly specified),Potency,[1],inactive
same,Potency,[2],inactive
C[C@@H]1CC[C@]2(C(=O)O)CC[C@]3(C)C(=CCC4[C@@]5(C)CC[C@H](O)[C@](C)(C(=O)O)C5CC[C@]43C)C2[C@]1(C)O (stereo partly specified),Potency,[1],inactive
same,Potency,[3],inactive
same,Potency,[2],inactive
C=C1C(=O)O[C@@H]2C[C@@]3(C)CCCC(=C)[C@]3(O)C[C@H]12,Potency,[1],inactive
same,Potency,[2],inactive
Cc1ccc(OC[C@H](O)[C@H](C)NC(C)C)c2c1CCC2,Potency,[1],inactive
same,Potency,[3],inactive
same,Potency,[2],inactive
C=C(C)C(=O)OC1CC(CO)CCC/C(CO)=C/C2OC(=O)C(=C)C21 (stereo unspecified),Potency,[1],inactive
same,Potency,[2],inactive
COc1cc(N2CCC(N)CC2)ccc1Nc1ncc(Cl)c(-c2c[nH]c3ccccc23)n1,Potency,[1],5.01 µM (active)
same,Potency,[3],8.91 µM (active)
same,Potency,[6]; HiBiT,5.57 µM (active)
Cc1cc(-c2nc3cc(F)ccc3s2)ccc1NC(=O)[C@@H](N)CCCCN,Potency,[1],11.2 µM (active)
same,Potency,[3],14.1 µM (active)
same,Potency,[2],15.8 µM (active)
same,Potency,[6]; Viability,22.2 µM (active)
c1ccc(-c2ccc(CNc3nc(-c4ccccn4)nnc3-c3ccccc3)cc2)cc1,Potency,[1],12.6 µM (active)
same,Potency,[2],11.2 µM (active)
C=C1C(=O)OC2C(OC(=O)C=C(C)C)C(C)=C3C(=O)C=C(C)C3C(O)C12 (stereo unspecified),Potency,[1],12.6 µM (active)
same,Potency,[2],inactive
CNc1nc(Nc2ccc(C(=O)N3CCOCC3)cc2OC)nc2[nH]cc(Cl)c12,Potency,[1],inactive
same,Potency,[3],inactive
same,Potency,[2],inactive
CC(NCCCc1cccc(C(F)(F)F)c1)c1cccc2ccccc12 (stereo unspecified),Potency,[1],inactive
same,Potency,[3],inactive
same,Potency,[2],inactive
C=C1C(=O)O[C@@H]2/C=C(\C)CC/C=C(\C)CC[C@@H]12,Potency,[1],inactive
same,Potency,[2],inactive
CC(C)S(=O)(=O)Nc1ccc(F)c(C(=O)c2c[nH]c3ncc(-c4cccnc4)cc23)c1F,Potency,[1],25.1 µM (active)
same,Potency,[2],inactive
CC1CCCC[C@H]2C(=O)C=C[C@H](O)[C@@H]2CC(=O)O1 (stereo partly specified),Potency,[1],3.55 µM (active)
same,Potency,[2],14.1 µM (active)
CCOc1cc(C(C)(C)C)ccc1C1=N[C@@](C)(c2ccc(Cl)cc2)[C@@](C)(c2ccc(Cl)cc2)N1C(=O)N1CCN(CC(=O)N2CCOCC2)CC1,Potency,[1],inactive
same,Potency,[2],inactive
C#Cc1cccc(Nc2nc3cc(C(=O)O)ccc3c3cncnc23)c1,Potency,[1],inactive
same,Potency,[2],inactive
COC1CC(=O)C23C(=O)NC(Cc4c[nH]c5ccccc45)C2C(C)C2(C)OC2C3/C=C/CC(C)CC1O (stereo unspecified),Potency,[1],8.91 µM (active)
same,Potency,[2],inactive
O=C(c1ccccc1)c1c(O)cc(O)cc1O[C@@H]1O[C@H](CO)[C@@H](O)[C@H](O)[C@H]1O,Potency,[1],inactive
same,Potency,[2],11.2 µM (active)
COc1ccc(C(=O)O[C@H]2C=COC=C3C=C4C(=O)N(C)C(=S)C(=O)N4[C@@H]32)cc1Oc1cc(C=O)ccc1O,Potency,[1],inactive
same,Potency,[2],inactive
